Hits are enriched below; roughly 10% of the tested compounds scored in any of these assays.
HPGD inh = blocks human HPGD enzyme activity; P15428; purified HPGD, NADH fluorescence kinetic, PGE2 substrate; Potency, µM, for inactives: top-dose activity change, negative = inhibition, hits mostly inhibitors; hit rate 4.3% among 150,000; note: potency is the fitted concentration of half-maximal effect
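NADH formation kinetics: reaction with 30 uM PGE2 and 1 mM NAD+ (final), 20 nM enzyme, Tris-HCl pH 8 with Tween 20, after 15 min compound preincubation at room temperature. Fluorescence change, last versus first of five reads.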
ALOX12 inhib = 12-hLO (ALOX12) enzyme inhibition; P18054; purified 12-hLO, xylenol orange hydroperoxide absorbance; Potency, µM (top dose mostly 57.1 µM), for the others: top-dose activity change, negative = inhibition, usual class: inhibitors; hit rate 0.12% among 150,000; AID 1452; active = well fitted inhibition curve with a large enough effect; inconclusive = small, poorly fitted or top-dose-only effect; note: potency is the fitted concentration of half-maximal effect; nearly all actives have a fitted effect of over 55% in size
Target sequence (P18054 whole entry, looked up): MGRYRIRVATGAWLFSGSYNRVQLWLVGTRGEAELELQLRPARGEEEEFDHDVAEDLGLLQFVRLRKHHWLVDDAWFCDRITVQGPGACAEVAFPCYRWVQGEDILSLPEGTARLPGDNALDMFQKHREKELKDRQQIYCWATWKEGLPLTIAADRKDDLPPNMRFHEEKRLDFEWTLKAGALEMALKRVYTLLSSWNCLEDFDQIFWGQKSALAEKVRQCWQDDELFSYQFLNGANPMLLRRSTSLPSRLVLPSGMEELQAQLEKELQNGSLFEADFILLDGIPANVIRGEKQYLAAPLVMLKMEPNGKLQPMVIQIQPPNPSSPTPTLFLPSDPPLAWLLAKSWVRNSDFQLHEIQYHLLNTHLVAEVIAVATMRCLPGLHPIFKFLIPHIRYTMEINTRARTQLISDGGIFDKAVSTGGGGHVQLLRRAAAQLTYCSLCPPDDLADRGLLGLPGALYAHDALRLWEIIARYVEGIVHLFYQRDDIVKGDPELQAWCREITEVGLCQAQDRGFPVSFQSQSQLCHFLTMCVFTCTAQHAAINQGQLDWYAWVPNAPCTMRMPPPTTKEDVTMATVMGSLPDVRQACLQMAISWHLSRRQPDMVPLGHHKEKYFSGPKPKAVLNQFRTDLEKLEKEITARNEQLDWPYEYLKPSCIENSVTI
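Purified human 12hLO (150 nM), preincubated 15 min with compound, then 40 uM arachidonic acid for 30 min, room temperature, Hepes pH 7.0 with 0.01% Triton X-100. Hydroperoxide detected by ferrous iron/xylenol orange; 573/405 nm absorbance ratio gives reaction progress.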
ALDH1A1 block = blocks purified human ALDH1A1 activity; AID 1030; Purified ALDH1A1, NADH fluorescence, propionaldehyde substrate; hit rate 7.3% among 220,000; P00352; Potency, µM (titrated, usually from 75.3 µM), without a hit: top-dose activity, negative = inhibition, hits mostly inhibitors;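 note: potency is the fitted concentration of half-maximal effect; plate controls were no enzyme wells and a reference inhibitor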
PNC assembly inh = blocks assembly of the perinucleolar compartment. PC3M PTB-GFP, PNC prevalence imaging, 16 h; hits give low values. activity change (PNC), negative = inhibition, % at 10 µM. hit rate 3.1% among 140,000;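 active = readout at or below -70, meaning at least 70% loss of cells showing the perinucleolar compartment, a nuclear body marking cancer cells; inconclusive = readout between -30 and a set limit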;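 note: plate controls were DMSO wells for no effect and camptothecin positive control wells for full effect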
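Compounds are pinned in duplicate onto adhered PC3M cells stably expressing GFP-tagged PTB and incubated 16 h at 37 C. Cells are then fixed, nuclei stained with Hoechst, and PNC-positive cells counted.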
LMNA splice mod = LMNA splicing modulation | HeLa LMNA splicing GFP/RFP minigene ratio, 48 h | Potency, µM (top dose mostly 46.1 µM), inactives show top-dose ratio change, negative = inhibition, usual class: inhibitors | hit rate 0.01% among 200,000; active = well fitted inhibition curve with a large enough effect in the signal ratio, with a control signal flat, not every such curve was filed as active; inconclusive = small, poorly fitted or top-dose-only effect, or effect the other way, or a change in a side signal; the % refers to the signal ratio; note: potency is the fitted concentration of half-maximal effect
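S3 HeLa cells stably expressing lamin A-EGFP splicing minigene plus DsRed2, 600 cells/well, 48 h compound exposure at 37C. Laser-scanning cytometry; analysed as GFP (500-530 nm)/RFP (575-640 nm) total intensity ratio; 0.5% DMSO vehicle.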
* hit, by the source's call; ? = inconclusive; / = no result shown; [ ] = another dose, or the depositor's remark. Unless noted, calls come from the whole dose curve; as a rule, active = well fitted inhibition curve with a large enough effect (not every such curve was filed as active); inconclusive = small, poorly fitted or top-dose-only effect, or another doubt; inactive = no such curve, though single readings can be large or run the other way. Unless noted, % is set by controls: 0 for no effect and ±100 for the full control effect.

SMILES	HPGD inh	ALOX12 inhib	ALDH1A1 block	PNC assembly inh	LMNA splice mod
CCCSC1=N/C(=C\c2ccc([N+](=O)[O-])o2)C(=O)S1	/	/	14.1µM*	/	/
CCCNC(=O)c1nnsc1S(=O)c1ccc(Cl)cc1 (centres undefined)	/	/	11.2µM*	/	-3.8%[9.22 µM]
COc1ccccc1/C=C/CN1CCN(c2ccccc2)CC1	-10.8%	-18.8%	-13.3%	-111.1*	-7.9%
CCOC(=O)Cc1ccc(NS(=O)(=O)c2ccc(SC)cc2)cc1	-15.3%	-0.8%	8.91µM*	-8.2	?
CCCN(CCC)C(=O)c1ccccc1C(=O)N(CCC)CCC	-2.1%	2.2%	1.7%	?	-4.8%
CC(=O)OC1C[C@@]2(C)C(c3ccoc3)OC(=O)C3O[C@@]32[C@]2(C)C(OC(C)=O)CC3C(C)(C)C(OC(C)=O)CC(OC(C)=O)[C@@]3(C)C12 (some centres undefined)	20.8%	1.0%	4.9%	/	/
O=C(CSc1nc2c([nH]c3ccccc32)c(=O)n1-c1ccc(F)cc1)NCc1ccc(F)cc1	/	/	/	/	28.4%[46 µM]
CCOC(=O)c1cnc(SCc2nc(N)nc(Nc3ccccc3)n2)nc1N	-8.0%	-2.5%	1.6%	-123.0*	-13.1%
COc1ccccc1NC=C1C(=O)OC(C)(C)OC1=O	-15.3%	1.2%	0.355µM*	46.3	16.3%
Cc1cc(NC(=O)CSc2nnc(-c3ccoc3C)n2N)no1	-1.8%	1.4%	-4.7%	9.3	-2.3%
Cc1ccc(CNC(=O)CCC2CCCN(C(=O)c3ccc4c(c3)OCO4)C2)o1 (centres undefined)	/	/	15.8µM*	/	/
COC(=O)NC(c1cccc(C)c1)[C@@]1(C(=O)OC)CCCC1=O (some centres undefined)	/	/	12.3%[13.5 µM]	/	/
COc1ccccc1-n1nnnc1SCc1ccccc1	-11.6%	-0.9%	?	-11.6	-13.2%
CCOC(=O)N/N=C1/C[C@@H](O)[C@@H](O)[C@@H]2[C@@H]3C(=O)N(Cc4ccccc4)C(=O)[C@H]3CC[C@@H]12	/	/	6.2%[13.5 µM]	/	/
COCC(=O)N1CCC2(CCN(Cc3ccncc3)CC2)CC1	-7.7%	3.5%	?	/	/
O=C(Nc1ccc(Cl)cc1F)c1ccccc1Br	15.8µM*	-5.2%	4.2%	-81.1*	5.2%
COc1ccc(C(=O)N2CCC3(CCN(Cc4ccc(C#N)cc4)CC3)CC2)cc1	-2.4%	4.9%	-7.5%	/	/
N#Cc1ccccc1Sc1ccccc1C(=O)OCC(=O)N1CCN(C(=O)c2ccco2)CC1	?	0.2%	14.1µM*	-28.3	-1.2%
Cc1ccc(CN2C(=O)C[C@@H](NS(=O)(=O)c3ccc4ccccc4c3)C/C=C\C2c2ccc(C)cc2)cc1 (some centres undefined)	-6.7%	-1.2%[0.00818 µM]	22.4µM*	/	/
Cn1c(=O)c2c(nc(-n3ccnc3)n2Cc2ccccc2)n(C)c1=O	-14.1%	-1.8%	10µM*	-9.1	?
Cc1ccc(S(=O)(=O)CCC(=O)OCC(=O)Nc2ncc(Cl)cc2Cl)cc1	?	-1.9%	?	-12.0	10.2%
N#Cc1cc(C(=O)Cc2ccccc2)c[nH]1	/	/	-11.5%	/	7.4%[46 µM]
N#Cc1cccc(NC(=O)N2CC3(CCN(C(=O)c4cccc(F)c4)CC3)C2)c1	-23.6%	3.0%	?	/	/
CNc1sc(C(=O)c2cccs2)c(N)c1-c1nc2ccccc2s1	15.8µM*	-27.4%	1.78µM*	26.0	?
CCCc1cnc2c(c1SCC(=O)Nc1ccccc1OCC)c(=O)n(C)c(=O)n2C	/	/	/	/	-13.5%[46 µM]
SMILES	HPGD inh	ALOX12 inhib	ALDH1A1 block	PNC assembly inh	LMNA splice mod
O=C(c1ccc([N+](=O)[O-])cc1)N1CCN(c2ccc(Nc3ccccc3)nn2)CC1	/	/	/	/	8.4%[46 µM]
COC(=O)Cn1cc(/C=N/NC(=O)COc2cccc3cccnc23)c2ccccc21	-14.3%	-0.2%	?	-6.5	-1.8%
N#CCc1nc(CSc2nc3ccccc3s2)cs1	25.1µM*	?	?	12.2	17.0%
O=C(Nc1ccc(Oc2cccnc2)nc1)c1ccc(C(F)(F)F)cc1	/	/	9.5%	/	/
O=C(CCNC(=O)c1ccccc1)Nc1ccc(F)c(Cl)c1	-6.7%	2.0%	7.1%	?	-6.3%
COc1ccccc1/C=C/C=N/n1c(-c2ccccc2)n[nH]c1=S	/	/	28.2µM*	/	/
Cc1cc(C(=O)CN2C(=O)CCC2=O)c(C)n1Cc1ccccc1	-9.8%	1.1%	7.08µM*	-1.5	0.8%
CCOc1ccc2nc(SCC(=O)N3CCN(C(=O)c4ccco4)CC3)sc2c1	-23.9%	4.9%	?	-13.1	-17.8%
CCOC(=O)c1ccccc1OC(=O)CS(=O)c1ccccc1[N+](=O)[O-] (centres undefined)	/	/	22.4µM*	/	-7.9%[46 µM]
CCO[C@H]1OC(C(=O)N2CCN(Cc3ccc4c(c3)OCO4)CC2)=C[C@@H](C2CC2)[C@@H]1CCCO	/	/	-0.5%	/	/
CN1CCN(c2nc(-c3cccnc3)nc3ccccc23)CC1	-12.5%	-0.1%	-0.7%	?	?
CCN(CC)C(=O)CC(c1ccc(F)cc1)c1ccco1 (centres undefined)	20µM*	-1.5%	?	?	5.0%
CCOC(=O)Cn1c(=O)cc(C)c2c(C)nn(-c3cccc(F)c3)c21	/	/	/	/	-2.4%[46 µM]
Cc1ccc(C(CC(=O)NCc2ccco2)c2ccc(OC(C)C)cc2)cc1 (centres undefined)	/	/	/	/	13.4%[46 µM]
CC(=O)N[C@@H](Cc1ccc(O)cc1)C(=O)O	0.9%	-5.4%[0.00818 µM]	-0.8%	/	?
Cc1ccc2cc(C)c(Sc3nnnn3-c3ccccc3)nc2c1	-12.3%	2.3%	5.62µM*	0.4	?
CCOc1ccccc1NC(=O)c1cc(S(=O)(=O)N2CCOCC2)cn1C	/	/	/	/	3.6%[46 µM]
O=C(Nc1ccc(Nc2ccccc2)cc1)C1CC1	-14.7%	-8.8%	-6.5%	0.8	-9.9%
CCN1C(=O)C(CC(=O)Nc2ccc(OC)cc2)N(CCc2ccccc2)C1=S (centres undefined)	/	/	2µM*	/	11.4%[9.22 µM]
Cc1ccccc1C(=O)N1CCc2cc(-c3nc(NC(=O)Cc4ccc5c(c4)OCO5)sc3C)ccc21	?	5.7%	6.3%	-8.9	?
Cn1c(=O)c2c(nc(CN3CCN(CCO)CC3)n2Cc2cccc3ccccc23)n(C)c1=O	-2.1%	7.7%	4.47µM*	8.4	?
COC(=O)c1c(NC(=O)CC2SC(N)=NC2=O)sc2c1CCC(C)C2 (centres undefined)	-2.0%	-0.5%	12.6µM*	-28.2	-11.8%
Cn1c(=O)c2c(nc(CN3CCN(C(=O)c4ccco4)CC3)n2CCCc2ccccc2)n(C)c1=O	-1.0%	8.1%	1.26µM*	28.9	0.2%
COc1ccc(NS(=O)(=O)c2ccc(SC)cc2)c(OC)c1	-10.5%	-4.6%	8.91µM*	?	?
S=C(NCc1cccs1)Nc1ccccc1Cl	14.1µM*	-1.8%	-2.1%	-15.0	?
COc1ccc(CNC(=O)CN(Cc2ccc(Cl)cc2)S(=O)(=O)c2ccccc2)cc1	2.7%	1.0%	2.24µM*	?	?
C/C=C/Cn1c(N2CCCCCC2)nc2c1c(=O)[nH]c(=O)n2C	-17.5%	-1.2%	?	?	2.7%
Cc1ccc(C(=O)NC(=S)Nc2ccccc2C(F)(F)F)c(C)c1	-15.3%	?	12.6µM*	32.0	-1.8%

High-throughput results deposited in PubChem BioAssay by National Center for Advancing Translational Sciences (NCATS).
